The record followed here is PubChem BioAssay.

Where “and” joins values, the source holds several entries; their conditions need not be identical. Equal values may be shown once. Records with an inconclusive call do not appear. Calls of active or inactive are those of the source. Unless noted, the rule behind the calls is not given here.

Test [1] relates to Aerobactin synthetase IucA (Klebsiella pneumoniae). Put plainly: IucA aerobactin synthetase inhibitors, biochemical, Tocris library, absorbance (AID 1345561).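 Note: 100% = enzyme without compound and 0% = no enzyme.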 The following applies: purified IucA enzyme assay, absorbance (OD) read-out; stronger effect = lower value;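 tested at 8 µM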.
A short description of test [2]: growth inhibition of DIPG glioma cells, dose response, cell-based, SU-DIPG-XVII, MIPE5.0, CellTiter-Glo, qHTS (AID 1347060; cut-off not given, nearly all actives have AC50 up to about 26 µM;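 for AC50: cells exposed to compound for 48 hours before viability readout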). The following applies: SU-DIPG-XVII viability, CellTiter-Glo ATP luminescence. Background: ATP-based viability assays read luminescence as a measure of living cells.
Test [3] in a line: growth inhibition of DIPG glioma cells, dose response, cell-based, JHH-DIPG-1, MIPE4.0, CellTiter-Glo, qHTS (AID 1347062; cut-off not given, nearly all actives have AC50 up to about 27 µM). The following applies: JHH-DIPG-1 viability, CellTiter-Glo ATP luminescence.
Test [4] is described as follows: growth inhibition of DIPG glioma cells, dose response, cell-based, SU-DIPG-IV, MIPE4.0, CellTiter-Glo, qHTS (AID 1347063; cut-off not given, nearly all actives have AC50 up to about 30 µM;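 note: compound exposure lasted 48 hours before the viability readout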). The following applies: SU-DIPG-IV viability, CellTiter-Glo ATP luminescence.
A short description of test [5]: growth inhibition of DIPG glioma cells, dose response, cell-based, SU-DIPG-XIII, MIPE5.0, CellTiter-Glo, qHTS (AID 1347064; cut-off not given, nearly all actives have AC50 up to about 23 µM;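 for AC50: cells exposed to compound for 48 hours before the viability read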). The following applies: SU-DIPG-XIII viability, CellTiter-Glo ATP luminescence.
Test [6] is described as follows: viability loss in pontine glioma line – cell-based, SU-DIPG-XXV, MIPE5.0, CellTiter-Glo, qHTS, dose response (AID 1347065; cut-off not given, nearly all actives have AC50 up to about 26 µM;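 note: cells exposed to compound for 48 hours before ATP readout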). The following applies: CellTiter-Glo ATP luminescence.
Test [7] can be described thus: SU-DIPG-VI glioma cell viability, MIPE4.0 library, CellTiter-Glo luminescence, qHTS (AID 1347066; cut-off not given, nearly all actives have AC50 up to about 30 µM;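 note: cells exposed to compound for 48 hours before readout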). The following applies: CellTiter-Glo ATP luminescence.
Test [8] is described as follows: SU-DIPG-XXV glioma cell viability, MIPE5.0 library, qHTS (AID 1347068; cut-off not given, nearly all actives have IC50 up to about 30 µM;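 for IC50: cells exposed to compound for 48 hours before viability readout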). In general terms: In qHTS, concentration-response curves come from the screen itself.
A short description of test [9]: sensitizers of A549 cells to miR-34 induction, primary screen, imaging, A549 dox-inducible miR-34, nuclei and caspase counts (AID 1347080;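 active = compounds whose cell count with miR-34 switched on is under 0.7 times the count with it off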). The following applies: A549 miR-34 inducible, Hoechst nuclei count, 48 h.
The nature of test [10]: modifiers of HSF1 nuclear foci, imaging, Selleck Cancer Library (AID 1347162; in the data active = plate-normalised HSF1 focus index below about 0.46). The following applies: human cells, at 10 µM; SSMD: measured here: HSF1 foci SSMD mean; cell count: measured here: cell number; plate-normalised HSF1 focus index: stronger effect = lower value.
Test [11] can be described thus: viability rescue of complex I mutant cybrids, primary screen, cell-based, galactose medium, ATP luminescence (AID 1645843;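 active = z-score of at least 1.8 in each of two replicates, scored against plate mean and spread of sample wells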;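 note: positive z means more ATP and so rescue of galactose-driven cybrid death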). The following applies: complex I mutant cybrid cells, 72 h, stronger effect = higher value.
The nature of test [12]: inhibitors of Cryptococcus chitosan production, flow cytometry, Cibacron Brilliant Red staining (AID 1347148).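 Note: compound exposure lasted three days at 37 degrees C.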 The following applies: Cryptococcus neoformans chitosan, stronger effect = lower value; at 10 µM unless noted. Background: Flow cytometry measures light scatter and fluorescence of single cells or particles in a stream.
The nature of test [13]: growth inhibition of DIPG glioma cells, dose response, cell-based, SU-DIPG-XIII, MIPE4.0, CellTiter-Glo, qHTS (AID 1347061; cut-off not given, nearly all actives have AC50 up to about 37 µM;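 note: cells exposed to compound for 48 hours before readout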). The following applies: SU-DIPG-XIII viability, CellTiter-Glo ATP luminescence.
Test [14] is described as follows: JHH-DIPG-1 glioma cell viability, MIPE5.0 library, CellTiter-Glo luminescence, qHTS (AID 1347067; cut-off not given, nearly all actives have AC50 up to about 26 µM;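 note: cells exposed to compound for 48 hours before readout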). The following applies: JHH-DIPG-1 glioma viability, CellTiter-Glo ATP luminescence.
A short description of test [15]: circadian clock period modulators, cell-based, LOPAC library, luminescence reporter (AID 2774).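 Note: values are relative to mean of DMSO wells on each plate.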 The following applies: circadian reporter cells, at 7 µM, actives lie on both sides.
Test [16] has as its system Hepatitis C virus NS3 helicase. Put plainly: HCV NS3 helicase inhibitors, primary screen, biochemical, fluorescence polarization, LOPAC1280 library (AID 687035; in the data active = inhibition above about 37%). The following applies: Purified HCV NS3 helicase, Cy5-dT15 ssDNA binding fluorescence polarization; stronger effect = higher value; concentration not given here.
The nature of test [17]: Cy5 fluorescence quenching or enhancement artefacts, artefact control for HCV NS3 helicase inhibitor project, biochemical, LOPAC1280 (AID 687037). The following applies: Cy5-DNA-NS3h complex fluorescence interference counterscreen.
Test [18] has as its system Aerobactin synthetase IucA (Klebsiella pneumoniae, hypervirulent). The experiment in a line: IucA enzyme inhibition, biochemical, LOPAC library, absorbance readout (AID 1346212).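 Note: 100% = no compound wells and 0% = no enzyme wells.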 The following applies: IucA enzyme assay, absorbance (OD) readout; stronger effect = lower value;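 tested at 8 µM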.
Where [19] appears, read: measured here: relative caspase fold change +Dox/-Dox.
The mark [20] stands for this setting: measured here: total cells with miR-34 induction, stronger effect = lower value.
[21] abbreviates: measured here: total cells without miR-34 induction.

One may read the remaining activity as the signal under treatment as a percentage of the control signal. Regarding `CN(C)CCN(C)CCc1ccc(Cl)c(Cl)c1`, the remaining activity in test [1] is 102% (inactive). Besides, the compound was called inactive in [2], in [3], in test [4], in [5], in test [6] and in test [7]. Further, the call in [8] was inactive. Moreover, the fold change was 0.927 (inactive) in test [9] (stronger effect = lower value, cell number ratio, induced over uninduced) and 0.848 in test [9] (setting [19]). Moreover, the figures for the cell count in [9] (setting [20]), in [9] (setting [21]) and in test [10] were 8600, 9270 and 7160, respectively. This compound also had an SSMD in [10] of 1.43. The plate-normalised HSF1 focus index in test [10] is 1.09 (inactive). Further, the z-score in test [11] was -0.285 (inactive).

As to `CC(C)(c1ccc(OCC2CO2)cc1)c1ccc(OCC2CO2)cc1` (stereo not given), the remaining activity in test [1] was 110% (inactive). The fold change in test [9] (stronger effect = lower value) was 0.903 (inactive) and 0.927 (inactive) and 0.945 (inactive); in test [9] (setting [19]), 1.23 and 0.827 and 0.981. The cell count was 5020 and 5510 and 8910 in test [9] (setting [20]); 5560 and 5950 and 9430 in test [9] (setting [21]). Also, in test [12], the fold fluorescence was 8.02 [at 146.9 µM] (inactive). Besides, the z-score in [11] was -0.925 (inactive).

For orientation: AC50 means the concentration at which the activity in the assay is half-maximal. The term IC50 denotes the point on the concentration scale where inhibition reaches its midpoint. Turning to `C[C@H]1CCC/C=C/C2C[C@H](O)C[C@H]2[C@H](O)/C=C/C(=O)O1` (stereo not given in full), the remaining activity in test [1] was 129% (inactive). Also, the AC50 in test [2] is 66.1 nM (active); in test [5] it was 0.235 µM (active); in [6] it was 0.263 µM (active); in test [14], 0.235 µM (active). Also, the compound was called inactive in test [13], in test [3], in [4] and in test [7]. In test [8], the IC50 is 209 nM (active). Moreover, the fold change in test [9] (stronger effect = lower value) was 1.05 (inactive) and 1.09 (inactive); in test [9] (setting [19]), 1.17 and 1.67. The cell count is 2000 and 1470 in test [9] (setting [20]); 1910 and 1340 in test [9] (setting [21]). Moreover, in test [12], the fold fluorescence was 10.7 [at 178.3 µM] (inactive). Besides, the z-score in test [11] was -0.56 (inactive).

As for `COc1ccc(C(=O)c2c(C)n(CCN3CCOCC3)c3cc(I)ccc23)cc1`, the remaining activity in test [1] was 93.9% (inactive). The AC50 in test [4] was 20.9 µM (active); in test [5], 23.5 µM (active); in test [6], 16.6 µM (active); in test [7] it was 23.5 µM (active); in test [14] it was 23.5 µM (active). Also, the fold change in test [9] (stronger effect = lower value) is 1.09 (inactive); in test [9] (setting [19]), 0.642. For the same compound, the cell count in test [9] (setting [20]) came out at 2860; in test [9] (setting [21]), 2630. In addition, the z-score in test [11] is -0.38 (inactive).

In general, inhibition refers to the drop in the measured response relative to a control, in per cent. In the case of `C[N+]1(C)CCC(OC(=O)C(c2ccccc2)c2ccccc2)CC1`, in [15], the period change is 0.03 h (inactive). Moreover, the inhibition in test [16] is -2% (inactive). In addition, the fluorescence ratio (interference) in [17] is 1.1 (inactive). The remaining activity in test [1] is 93.9% (inactive); in [18], 107% (inactive). Also, the fold change in test [9] (stronger effect = lower value) was 0.984 (inactive) and 0.955 (inactive); in test [9] (setting [19]) it was 1.12 and 0.994. For the same compound, the cell count in [9] (setting [20]) is 9760 and 8710; in [9] (setting [21]), 9910 and 9120. Further, the z-score in test [11] was 0.275 (inactive) and 1.67 (inactive).
